Values joined by “and” are separate entries in the source; they are usually repeats but may differ in a detail not shown here. Equal values may be shown once. Results filed as inconclusive are left out. Where a call stands in place of a potency, no number is given. A structure can be active in one record and inactive in another. Active and inactive are the calls of the source. Calls come from the whole dose curve; as a rule, active = well fitted activation curve with a large enough effect in the repeat runs; inconclusive = weak or mixed curves; inactive = no such curve, though single readings can be large or run the other way.
Potency is the fitted concentration of half-maximal effect.

Sequence of Nuclear receptor subfamily 1 group I member 2 (Homo sapiens) (O75469 whole entry, looked up): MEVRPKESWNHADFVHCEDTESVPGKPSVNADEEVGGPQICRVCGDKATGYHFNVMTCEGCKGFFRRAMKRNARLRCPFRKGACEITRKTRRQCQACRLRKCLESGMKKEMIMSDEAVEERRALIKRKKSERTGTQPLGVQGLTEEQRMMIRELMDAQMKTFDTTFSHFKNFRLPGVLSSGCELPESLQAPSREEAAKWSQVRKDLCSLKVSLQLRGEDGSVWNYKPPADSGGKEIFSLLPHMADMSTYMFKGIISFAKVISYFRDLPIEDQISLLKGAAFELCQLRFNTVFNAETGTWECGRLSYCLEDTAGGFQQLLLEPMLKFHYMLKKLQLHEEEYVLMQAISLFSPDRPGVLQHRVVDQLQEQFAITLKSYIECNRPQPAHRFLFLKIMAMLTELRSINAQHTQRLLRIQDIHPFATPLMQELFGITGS

The experiment addresses Nuclear receptor subfamily 1 group I member 2 (Homo sapiens) (UniProt O75469). Put plainly: Human pregnane X receptor (PXR) small molecule agonists, qHTS assay (AID 1346982). Note: nearly all actives have a fitted effect of over 35% in size. Conditions: PXR-Luc HepG2, CYP3A4 luciferase reporter, 24 h; series mostly up to 92.4 µM; activation: at the top concentration. The text has this: National Center for Advancing Translational Sciences [NCATS]
NIH Chemical Genomics Center [NCGC]
U.S. Environmental Protection Agency [EPA]
National Institutes of Environmental Health Sciences [NIEHS]
National Toxicology Program [NTP]
The human pregnane X receptor (hPXR) regulates the expression of several drug metabolizing enzymes and induction of these proteins is a major mechanism for developing drug resistance in cancer. One such key enzyme catalyzing the drug metabolism is cytochrome P450 3A4 (CYP3A4). Changes in CYP3A4 expression affect drug metabolism, thereby reducing the therapeutic efficacy and altering toxicological response to a drug and which finally causes adverse drug interaction. To screen Tox21 libraries for compounds that activate hPXR-mediated CYP3A4 gene expression, PXR-Luc HepG2 cells were used.
PXR-Luc HepG2 cells were dispensed at 2,000 per well in 5uL of assay medium containing 5% charcoal-stripped FBS into white solid bottom 1536-well plates (Corning Life Sciences, Corning, NY) using a Multidrop Combi (Thermo Scientific, Waltham, MA) dispenser. The assay plates were incubated at 37 C and 5% CO2 for 5hr, and then 23nL of compounds dissolved in DMSO and positive control were transferred using a Pintool station (Wako, San Diego, CA). The assay plates were incubated at 37C and 5% CO2 for 24hr. For luciferase read, 4uL of ONE-Glo reagent (Promega Corporation, Madison, WI) was added to each well of the assay plates using Flying Reagent Dispenser (FRD, Aurora Discovery, San Diego, CA) and incubated the assay plates at room temperature for 30min. The luminescence signal was quantified using a ViewLux plate reader (Perkin Elmer, Shelton, CT).
(qHTS replaces the single test concentration by a dilution series.)
As to `CC(=O)Nc1ccc2c(c1)Cc1cc(NC(C)=O)ccc1-2`, the Potency is 17.2 µM (active) and 7.7 µM (active). Same read-out and setting: with `C=CCOC(=O)C(=C)C` the entry was “inactive”; with `O=[Se](O)O`, “inactive”. `CCCCCC1C(=O)CCC1CC(=O)OC` (stereo not given): the Potency entry was “inactive”. Still for that read-out and setting: with `CCCOCCO` the entry was “inactive”. On the same count and under the same terms, the entry for `CC/C=C\C/C=C\C/C=C\CCCCCCCC(=O)O` is “inactive and 61.1 µM (active)”; for `CCCCCCCC/C=C\CCCCCCCC(=O)O` it is “inactive”.

For the compound `C=C1C[C@H]2[C@@H]3C=C(C)C4=CC(=O)CC[C@]4(C)[C@H]3CC[C@]2(C)[C@@]1(OC(C)=O)C(C)=O`, the Potency is 31.3 µM (active). In the case of `O=C(O)CCCC(=O)O`, the Potency entry was “inactive”.

Turning to `COC(=O)CC(=O)OC`, the Potency is 56.7 µM (active) and inactive. With `CCCCCCCCCCCCO`, the Potency entry is “inactive”.

For `Cc1cccc(Nc2ccccc2C(=O)O)c1C`, the Potency is 48.6 µM (active) and inactive.

Take `COC(=O)C(C)Oc1ccc(Oc2ncc(C(F)(F)F)cc2Cl)cc1` (stereo not given): the Potency is 61.9 µM (active) and 61.1 µM (active). On the same count and under the same terms, the entry for `Oc1c(Cl)ccc(Cl)c1Cl` is “inactive”; for `CC(C)(C)c1cccc(C(C)(C)C)c1O` it is 59.8 µM (active) and inactive; for `CN(C)C` it is “inactive”.

As for `CNC[C@H](O)c1ccc(O)c(O)c1`, the Potency result was “inactive”.

Regarding `O=C1CCc2ccccc2O1`, the Potency entry was “inactive”.

Turning to `C1COCCN1`, the Potency entry was “inactive”. For the compound `CC1(C)C(C=C(Cl)Cl)C1C(=O)OCc1cccc(Oc2ccccc2)c1` (stereo not given), the Potency was 24.2 µM (active). Take `COc1ccc2nc(N)sc2c1`: the Potency was 48.6 µM (active) and 21.7 µM (active). Still for that read-out and setting: with `CN(Cc1cnc2nc(N)nc(N)c2n1)c1ccc(C(=O)N[C@@H](CCC(=O)O)C(=O)O)cc1` the entry was “inactive”. Same read-out and setting: with `CCCCCCCCCCCCCO` the entry was “inactive”; with `CCC/C=C/C=O`, “inactive”.

In the case of `NC[C@H](O)c1ccc(O)c(O)c1`, the “activation” value is -14.4% [at 42.5 µM] (inactive).

`OC[C@H]1O[C@@H]2O[C@H]3[C@H](O)[C@@H](O)[C@@H](O[C@H]4[C@H](O)[C@@H](O)[C@@H](O[C@H]5[C@H](O)[C@@H](O)[C@@H](O[C@H]6[C@H](O)[C@@H](O)[C@@H](O[C@H]7[C@H](O)[C@@H](O)[C@@H](O[C@H]1[C@H](O)[C@H]2O)O[C@@H]7CO)O[C@@H]6CO)O[C@@H]5CO)O[C@@H]4CO)O[C@@H]3CO`: the Potency result was “inactive”.

Take `Cc1ccc2c(c1)C(=O)OC2=O`: the “activation” value was 8.67% (inactive). Turning to `Brc1nc2ccccc2s1`, the Potency was 60.9 µM (active). On the same count and under the same terms, with `Cc1ccc(N)c([N+](=O)[O-])c1` the entry was “inactive”.

As to `c1ccc2c(c1)ccc1ncccc12`, the Potency is 60.7 µM (active) and 61.1 µM (active). The same measure, in the same setting: with `CC(=O)Oc1ccc(C(c2ccc(OC(C)=O)cc2)c2ccccn2)cc1` the figure was 54.2 µM (active) and inactive. On the same count and under the same terms, the entry for `Cc1ccc(C(C)(C)C)cc1` is “inactive”; for `Cc1ccc([N+](=O)[O-])c(C)c1` it is “inactive”.

As for `ClC/C=C/CCl`, the Potency entry was “inactive”. Take `C1CN(SSN2CCOCC2)CCO1`: the Potency was 61.1 µM (active). For the compound `CC(=O)[C@@]1(O)CC[C@H]2[C@@H]3C[C@H](C)C4=CC(=O)C=C[C@]4(C)[C@@]3(F)[C@@H](O)C[C@@]21C`, the Potency is 15.4 µM (active). Same read-out and setting: the entry for `Cc1ccc(C)c(O)c1` is “inactive”; for `Nc1ccc2c(O)cc(S(=O)(=O)O)cc2c1` it is 30.7 µM (active). Same read-out and setting: with `O=C(O)CCCCCCCCCCCC(=O)O` the entry was “inactive”; with `CC(C)=CCO`, 62.6 µM (active) and inactive.
